± gives the standard deviation of the averaged measurements.
Assays:
DLD1 [1] = assay: cell viability (CellTiter-Glo) relative to plate median (fraction of plate median); higher = more viable cells; conditions: 5 µM; treatment time 24 h; reporter: 7TFP
Method in brief: (§1)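 Per-well firefly luciferase or CellTiterGlo luminescence, normalised to the plate median, is what is reported. It was measured in colorectal cancer cells with stable lentiviral TCF/Wnt firefly luciferase reporters after a 24 h treatment with library compounds at a final 5 µM. The mean of two independent replicates is given.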

HCT116 = assay: as above; conditions: 5 µM; treatment time 24 h; reporter: TCF4/Wnt
Method in brief: as §1

SW480 [2] = assay: as above; conditions: 5 µM; treatment time 24 h; reporter: 7TFP
Method in brief: as §1

DLD1 [3] = assay: TCF/Wnt firefly luciferase reporter signal relative to plate median (fraction of plate median); higher = higher Wnt reporter signal; conditions: 5 µM; treatment time 24 h; reporter: 7TFP
Method in brief: as §1

SW480 [4] = assay: as above; conditions: 5 µM; treatment time 24 h; reporter: 7TFP
Method in brief: as §1

SMILES	cell viability (DLD1 [1])	cell viability (HCT116)	cell viability (SW480 [2])	TCF/Wnt firefly luciferase reporter signal (DLD1 [3])	TCF/Wnt firefly luciferase reporter signal (SW480 [4])
COC(=O)/C(=C1/OC(=O)C(c2ccccc2)=C1O)c1ccccc1	1.06 ± 0.057	1.02 ± 0.12	1.07 ± 0.064	1.05 ± 0.14	1.1 ± 0.05
Nc1ccc(C(=O)NCC(=O)O)cc1	0.988 ± 0.059	0.962 ± 0.069	0.98 ± 0.057	0.998 ± 0.088	0.984 ± 0.12
Oc1ccc(/C=C/c2cc(O)cc(O)c2)cc1	0.995 ± 0.022	1.05 ± 0.042	1.03 ± 0.098	1.05 ± 0.05	0.891 ± 0.059
C[C@H](CCC(=O)O)[C@H]1CC[C@H]2[C@@H]3[C@@H](O)C[C@@H]4C[C@H](O)CC[C@]4(C)[C@H]3CC[C@]12C	0.966 ± 0.029	1.01 ± 0.025	0.958 ± 0.028	0.89 ± 0.061	1.02 ± 0.09
CCCCCCCCCCCCCCCC(=O)OC/C=C(C)/C=C/C=C(C)/C=C/C1=C(C)CCCC1(C)C	0.986 ± 0.048	1.07 ± 0.035	0.9965 ± 0.0021	0.885 ± 0.1	1.01 ± 0.073
COc1cc(/C=C/C(=O)O)ccc1O [Ferulic acid (Biofocus)]	0.923 ± 0.17	1.05 ± 0.028	1.02 ± 0.014	0.962 ± 0.012	1.04 ± 0.069
CC(=O)Oc1c(-c2ccccc2)oc2c(CC=C(C)C)c3c(c(OC(C)=O)c2c1=O)C=CC(C)(C)O3	1.05 ± 0.057	1.11 ± 0.11	1.02 ± 0.028	0.855 ± 0.044	0.972 ± 0.036
NC(=O)NC(=O)Cc1ccccc1	1.02 ± 0.014	1.16 ± 0.035	1.02 ± 0.037	1.12 ± 0.064	0.94 ± 0.08
COc1ccc([C@H]2COc3c(ccc(O)c3OC)C2)c(OC)c1O	1.01 ± 0.038	0.95 ± 0.052	1.03 ± 0.014	0.987 ± 0.13	0.878 ± 0.069
CCCCCC/C=C\CCCCCCCc1cccc(O)c1C(=O)O	1.05 ± 0.14	1.08 ± 0.028	1.05 ± 0.042	0.985 ± 0.14	0.996 ± 0.021
N[C@@H](Cc1cc(I)c(Oc2ccc(O)c(I)c2)c(I)c1)C(=O)O	0.988 ± 0.015	0.926 ± 0.012	0.969 ± 0.036	1.01 ± 0.17	0.978 ± 0.0099
O=CNc1ccccc1C(=O)O [N-Formylanthranilic acid]	0.936 ± 0.018	1.02 ± 0.021	0.92 ± 0.088	0.954 ± 0.12	0.689 ± 0.13
O=c1c(O)cccc2cc(O)c(O)c(O)c12	1.06 ± 0.057	0.914 ± 0.056	1.01 ± 0.037	1.04 ± 0.014	0.944 ± 0.094
COC(=O)[C@H]1[C@H]2C[C@@H]3c4[nH]c5cc(OC)ccc5c4CCN3C[C@H]2C[C@@H](OC(=O)c2cc(OC)c(OC)c(OC)c2)[C@@H]1OC	0.932 ± 0.065	1.02 ± 0.07	0.972 ± 0.054	0.974 ± 0.093	1.01 ± 0.018
C[C@@H]1CC[C@@]23CCC4(C)[C@@](C=CC5[C@@]6(C)CC[C@H](O)C(C)(C)C6CC[C@]54C)(OC2=O)C3[C@H]1C (stereo not given in full)	1.025 ± 0.0071	1.04 ± 0.028	0.993 ± 0.0042	1.06 ± 0.18	0.994 ± 0.023
C[C@@H]1CCCCCCCCC[C@H](OC(=O)CCC(=O)O)C(=O)/C=C/C(=O)O1	1.03 ± 0.05	1.09 ± 0.11	1.02 ± 0.028	1.17 ± 0.05	1.09 ± 0.014
COc1ccc(C=CC(=O)O)cc1OC	0.993 ± 0.0099	1.06 ± 0.085	1.02 ± 0.053	1.12 ± 0.042	0.987 ± 0.033
CC(=O)O[C@@H]1CC(=O)[C@@]2(C)C(CC(=O)[C@]3(C)C2CC[C@@]2(C)[C@H](c4ccoc4)OC(=O)C4OC423)C1(C)C (stereo not given in full)	1.025 ± 0.0071	1.025 ± 0.0071	0.981 ± 0.0057	0.986 ± 0.12	1.05 ± 0.098
Oc1c(Br)cc(Br)c2cccnc12	1.02 ± 0.021	1.07 ± 0.071	0.965 ± 0.064	1.24 ± 0.014	1.12 ± 0.028
CCC[C@@H]1C[C@@H](C(=O)N[C@@H]([C@H]2O[C@H](SC)[C@H](O)[C@@H](O)[C@H]2O)[C@@H](C)O)N(C)C1	1.05 ± 0.12	1.03 ± 0.021	1.035 ± 0.0071	0.934 ± 0.015	1.04 ± 0.083
CC(=O)NCCCS(=O)(=O)O	1.03 ± 0.091	1.03 ± 0.028	1.025 ± 0.0071	1.12 ± 0.11	1.06 ± 0.071
C[C@@H]1C/C=C/C=C/C=C/C=C/[C@H](O[C@@H]2O[C@H](C)[C@@H](O)[C@H](N)[C@@H]2O)C[C@@H]2O[C@](O)(C[C@@H](O)C[C@H]3O[C@@H]3/C=C/C(=O)O1)C[C@H](O)[C@H]2C(=O)O	1.03 ± 0.08	0.915 ± 0.13	0.987 ± 0.019	0.921 ± 0.033	0.962 ± 0.028
C[C@H]1CC[C@@H](C(C)(C)O)CC2=C1CC[C@@H]2C	0.964 ± 0.079	1.025 ± 0.0071	0.9715 ± 0.0078	0.907 ± 0.11	0.86 ± 0.016
O=C(O)CCc1nc(-c2ccccc2)c(-c2ccccc2)o1	0.846 ± 0.15	0.999 ± 0.13	0.963 ± 0.02	0.915 ± 0.03	0.952 ± 0.032
CCn1cc(C(=O)O)c(=O)c2cc(F)c(N3CCN(C)CC3)cc21	1 ± 0.04	1.015 ± 0.0071	0.982 ± 0.018	1.19 ± 0.035	1.05 ± 0.078
CN1CCC(=C2c3ccccc3Sc3ccccc32)CC1	1.004 ± 0.0092	0.913 ± 0.032	1.03 ± 0.059	0.874 ± 0.026	0.944 ± 0.071
O=C(O)c1ccccc1C(=O)Nc1ccc(S(=O)(=O)Nc2nccs2)cc1	1.05 ± 0.08	0.918 ± 0.088	1.004 ± 0.0085	1.03 ± 0.12	1.11 ± 0.021
NC(=O)N(CCc1ccccc1)CCc1ccccc1 [N, N-Bis(2-phenylethyl)urea]	1.08 ± 0.085	1.01 ± 0.014	1.06 ± 0.021	1.03 ± 0.028	0.946 ± 0.077
CCCCCCc1ccc(O)cc1O	1.04 ± 0.061	1.14 ± 0.021	1.07	1.09 ± 0.014	1 ± 0.11

— the supplement of paper PMC6522484
